# Compound activity from PubChem.
# SRC2 inh: human SRC2 (NCOA2) inhibition; Q15596; HEK293 GAL4-SRC2 luciferase reporter, luminescence; inhibition, % at 9 µM; 370,000 tested, 0.17% active; AID 651957;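 active = inhibition above the mean inhibition of all tested compounds plus 3 SD, set per campaign, cut at about 52% in these data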;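 also: 0% = DMSO treated cells and 100% = cells given Gossypol at 36 µM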
# NR2F2 inh: NR2F2 (human) inhibition, primary screen; P24468; inhibition, % at 8.6 µM; 370,000 tested, 0.7% active; HEK293T NGFI-A luciferase reporter, luminescence;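 active = inhibition above a per-plate cutoff, mean inhibition of test wells between control levels plus 3 SD, cut at about 38% in these data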;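 also: cells cotransfected with COUP-TFII expression vector driving the NGFI-A reporter; 0% = median of COUP-TF2 test wells and 100% = reporter-only cells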
# NCOA3 inh: inhibitors of human steroid receptor coactivator 3 (SRC3); Q9Y6Q9; HEK293 GAL4-SRC3 luciferase reporter, luminescence; inhibition, % at 3.6 µM; 360,000 tested, 0.17% active; AID 588352;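 active = inhibition above a per-campaign cutoff, the mean of all compounds plus 3 SD, cut at about 60% in these data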;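 also: 0% = DMSO-treated cells and 100% = gossypol-treated cells at 36 µM; higher means less SRC3-driven luciferase light from the GAL4 reporter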
# SRC1 inh: inhibits human SRC1 coactivator; HEK293 GAL4-SRC1 luciferase reporter, luminescence; 360,000 tested, 0.12% active; inhibition, % at 3.6 µM; Q15788;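 active = inhibition above the campaign mean plus 3 SD, with each screening campaign given its own cutoff, cut at about 60% in these data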;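 also: 0% = DMSO treated cells and 100% = gossypol at 36 µM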
# Gli-Sufu antag: blocks Gli-Sufu signaling in a luciferase reporter; 340,000 tested, 0.74% active; inhibition, % at 5 µM; Sufu-KO-LIGHT fibroblasts, Gli luciferase reporter luminescence;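 active = inhibition above about 55%, limit read from the data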;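 also: 0% = DMSO-treated cells and 100% = wells with medium but no cells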
# NR5A2 inv ag: NR5A2 inverse agonism in reporter assay. 360,000 tested, 0.13% active. O00482. inhibition, % at 3.6 µM. AID 602396. HEK293T StAR-luciferase reporter, LRH-1 transfected, 24 h;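 active = inhibition above the mean inhibition of all tested compounds plus 3 SD, cut at about 73% in these data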;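 also: 0% = DMSO wells and 100% = reporter-only cells lacking LRH-1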
# Starred values were filed as active, the others as inactive; x = no result given. The list is not random: actives were taken first. Their share in the collection is about 1.3%.
SMILES,SRC2 inh,NR2F2 inh,NCOA3 inh,SRC1 inh,Gli-Sufu antag,NR5A2 inv ag
COc1cccc(OC)c1C1=NCC(=O)Nc2c1oc1ccc(Br)cc21,-11,-60,6,-4,57*,30
CCn1nc(/C=C/c2ccccc2)nc2c(=O)n(C)c(=O)nc1-2,13,30,57,-17,91*,-50
CC[C@H](C(N)=O)N1CCCC1=O,-26,-14,x,x,x,x
COc1ccc2c(c1)[nH]c1c(C)nccc12,48,31,73*,71*,-28,38
N#CC(C#N)=NNc1ccc(-n2ccc(C(F)(F)F)n2)cc1,0,10,45,32,76*,30
COC(=O)C(Cc1ccc(N(CCCl)CCCl)cc1)N=Cc1ccccc1O (stereo unspecified),7,1,11,-4,64*,6
c1ccc2c(c1)-c1cccc3cccc-2c13,-15,-2,-31,-8,3,17
O=[N+]([O-])c1ccc(-[n+]2c(-c3ccccc3)cc(-c3ccccc3)cc2-c2ccccc2)cc1,-10,14,9,5,7,13
c1cncc(-c2ccc3n2Cc2cnnn2-c2ccccc2-3)c1,37,6,x,x,x,x
Cc1sc2ccccc2c1CC1=NCCN1,12,-13,6,6,61*,0
CCn1c(P(C)(=O)O)nc2ccccc21,-5,7,-11,-38,3,1
CCn1c(NN=O)nc2ccccc21,-9,-7,13,1,70*,-1
CN=C1CN=C(c2ccc[nH]2)c2cc(Cl)ccc2N1,x,-8,x,x,x,x
CC(=O)OC(C)(C)/C=C/C(=O)C(C)(O)C1[C@H](O)C[C@@]2(C)C3CC=C4C(CC[C@@H](O)C4(C)C)[C@]3(CO)C(=O)C[C@]12C (stereo partly specified),43,6,27,5,80*,20
C[CH2][Hg][S]c1ccccc1C(=O)O,-157,-38,-101,-138,76*,-33
Cc1[nH]nc2ccc(-c3cncc(OC[C@@H](N)Cc4c[nH]c5ccccc45)c3)cc12,x,x,94*,94*,93*,99*
Cc1ccc(C(=O)NCCN2CCC3(CC2)C(=O)NCN3c2ccccc2)cc1,-7,0,x,x,x,x
O=C(NCCN1CCC2(CC1)C(=O)NCN2c1ccccc1)c1ccc(F)cc1F,-8,-19,x,x,x,x
CN1CC[C@@H]2CN[C@H](c3ccccc3Br)C[C@@H]21,-9,11,x,x,x,x
CN1OC[C@@H]2CN3C4(C[C@@H]21)c1ccccc1C3(c1ccccc1)c1ccccc14,-14,16,x,x,x,x
C=C(C=O)CC1CC(O)[C@]2(C)OC3CC4OC5C[C@]6(C)O[C@]7(C)CCC8OC9C[C@]%10(C)OC%11C(C)=CC(=O)OC%11CC%10OC9C[C@@H](C)C8OC7CC6O[C@]5(C)CC5OC5C4OC3CC2O1 (stereo partly specified),x,x,-34,-23,75*,-27
OC1CN2CCCC(O)C2C1O (stereo unspecified),1,-5,x,x,x,x
Brc1csc(N2CCNCC2)n1,x,-3,x,x,x,x
Cc1ccc(OC(=O)N(C)C[C@H]2OCc3cnnn3CCCC(=O)N([C@H](C)CO)C[C@H]2C)cc1,11,-1,x,x,x,x
Cc1cc(N2CCNC[C@@H]2C)ccc1N1CC[C@@H](O)C1,-12,1,x,x,x,x
CC(=O)OC(C)(C)/C=C/C(=O)C(C)(O)C1C(O)CC2(C)C3CC=C4C(CC(O)C(=O)C4(C)C)C3(C)C(=O)CC12C (stereo unspecified),62*,-5,16,-3,87*,47
O=C(CN1C(=O)CN=C(c2ccccc2)c2cc(Cl)ccc21)NC1CCCCC1,22,7,x,x,x,x
COC(=O)c1nc(-c2ccc3c(n2)C(=O)C(N)=C(OC)C3=O)c(N)c(-c2ccc(OC)c(OC)c2O)c1C,1,4,-37,-5,58*,1
CCN1/C(=C\C=C\C2=[N+](CC)c3ccccc3C2(C)C)C(C)(C)c2ccccc21,x,x,81*,75*,94*,91*
Cc1cccc(C)c1-n1nnnc1C(CCc1ccccc1)N1CCC(n2c(=O)[nH]c3ccccc32)CC1 (stereo unspecified),-5,-22,84*,32,x,-9
